Among the data in PubChem BioAssay are inhibition values, retold here.

Activity calls are given as the source filed them. How the calls were made is not given here.

For the assay, the target named is Pantothenate synthetase (Mycobacterium tuberculosis (strain ATCC 25618 / H37Rv)) (UniProt P9WIL5). Put plainly: Recombinant Mtb pantothenate synthetase (PanC) inhibitors, coupled enzyme, confirmatory (AID 375).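 Further: 0% = full reaction with vehicle and 100% = no enzyme background.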 Conditions: coupled enzyme assay; at 10 µM, stronger effect = higher value.
Chain of Pantothenate synthetase (Mycobacterium tuberculosis (strain ATCC 25618 / H37Rv)) (P9WIL5 whole entry, looked up): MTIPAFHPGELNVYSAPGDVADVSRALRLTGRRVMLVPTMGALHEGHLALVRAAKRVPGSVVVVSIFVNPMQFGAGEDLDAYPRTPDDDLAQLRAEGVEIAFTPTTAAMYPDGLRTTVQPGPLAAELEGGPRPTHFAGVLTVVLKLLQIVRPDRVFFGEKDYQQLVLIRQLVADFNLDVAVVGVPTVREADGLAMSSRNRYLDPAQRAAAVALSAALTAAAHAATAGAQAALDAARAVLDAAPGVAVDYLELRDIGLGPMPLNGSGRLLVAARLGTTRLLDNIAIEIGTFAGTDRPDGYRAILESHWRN
`Cc1cccc(-n2ncc3c(NCc4cccs4)ncnc32)c1`: the inhibition was 0% (inactive). Turning to `CCCCn1c(NC(=O)CC)c(C#N)c2nc3ccccc3nc21`, the inhibition is 4% (inactive).

On to `O=C(c1cnn2c(C(F)(F)F)cc(-c3ccco3)nc12)N1CCc2ccccc2C1`, for which the inhibition is 3% (inactive). With `COc1ccc(-c2cc3ccc(OCc4nn[nH]n4)cc3oc2=O)cc1`, the inhibition was 7% (inactive). Turning to `CCN(CC)C(c1ccc(C)cc1)c1nnnn1C1CCCCC1` (stereo not given), the inhibition was 0% (inactive). Consider `CCC(C(=O)OCC(=O)Nc1c(C)n(C)n(-c2ccccc2)c1=O)c1ccccc1` (stereo not given), for which the inhibition is 2% (inactive).

As for `Cc1cc(C(=O)N2CCN(c3ncccn3)CC2)cs1`, the inhibition was 4% (inactive). As for `CN1CCN(c2nc(-c3ccncc3)nc3ccccc23)CC1`, the inhibition was 0% (inactive). With `CNC(=O)CSc1nc2c(c(=O)n(C)c(=O)n2C)n1Cc1ccc(C)cc1`, the inhibition was 0% (inactive). In the case of `O=C(OCC#CCSc1nnc(-c2ccncc2)o1)c1cccs1`, the inhibition was 0% (inactive). As for `CC(c1ccccc1)N1C(=O)c2ccc(C(=O)NCc3ccco3)cc2C1=O` (stereo not given), the inhibition was 1% (inactive).

Consider `Cc1ccc(C(C)C)c(OCCCN2CC(C)OC(C)C2)c1` (stereo not given), for which the inhibition was 0% (inactive). For `O=S(=O)(c1ccc(OCC(O)CN2CCc3ccccc3C2)cc1)N1CCOCC1` (stereo not given), the inhibition was 9% (inactive). For the compound `Cc1ccc(NC(=O)CS(=O)CC(=O)NCC2CCCO2)cc1` (stereo not given), the inhibition is 0% (inactive).

As to `O=C(Nc1cccnc1)Nc1ccc2c(c1)OCO2`, the inhibition was 0% (inactive). Next, `COC(=O)Nc1sc2c(c1C(N)=O)CCCCCC2`: 2% (inactive). With `Cc1onc(-c2c(Cl)cccc2Cl)c1C(=O)NCC1CCCO1` (stereo not given) the figure was 0% (inactive); with `COCC(=O)Nc1cc(OC)ccc1OC`, 3% (inactive); with `O=C(CSc1nc(-c2ccco2)cc(C(F)(F)F)n1)N1CCCc2ccccc21`, 5% (inactive). Turning to `CCOc1cc(S(=O)(=O)NCc2ccc3c(c2)OCO3)ccc1F`, the inhibition was 2% (inactive). As for `COc1ccc(-n2nnnc2SCC(=O)N2CCOCC2)cc1`, the inhibition is 3% (inactive).

Regarding `O=C(Cn1c(=O)[nH]c2ccsc2c1=O)N1CCN(c2ccc(F)cc2)CC1`, the inhibition is 0% (inactive). `CCOC(=O)C1CSc2[nH]c(=O)sc2C1c1ccccc1` (stereo not given): the inhibition is 0% (inactive). Turning to `COc1cccc(Oc2ccc(N)cc2)c1`, the inhibition is 0% (inactive). `Cc1csc(NC(=O)CSc2nnc(Cc3cccn3C)n2-c2ccc(F)cc2)n1`: the inhibition is 0% (inactive). For `O=c1c2nnn(Cc3ccccc3)c2ncn1-c1ccccc1`, the inhibition is 0% (inactive).

In the case of `O=C(NCCC1=CCCCC1)C1CCN(S(=O)(=O)c2cccc3cccnc23)CC1`, the inhibition is 19% (inactive). For `CCOc1nc(-c2ccccc2)ccc1-c1noc(-c2ccc(OC)c(OC)c2)n1`, the inhibition is 4% (inactive). With `CC(=O)N1CCN(S(=O)(=O)c2ccc(S(=O)(=O)NC3CC3)cc2)CC1` the figure was 3% (inactive). For the compound `C=C(Cl)COC(=O)[C@H]1C2C=CC(C2)C1C(=O)O` (stereo not given in full), the inhibition is 2% (inactive). `CCn1c(CCNC(=O)c2cccs2)nnc1SCC(=O)c1ccc(OC)cc1`: the inhibition was 0% (inactive).

With `CC1(C)Cc2noc(N)c2C(C)(C)N1OC(=O)c1ccco1`, the inhibition was 0% (inactive).

As to `Clc1ccc(Cn2ncc3c(NCc4cccnc4)ncnc32)cc1`, the inhibition was 0% (inactive). As for `FC(F)Sc1nnc(-c2cccs2)n1-c1ccccc1`, the inhibition is 0% (inactive). With `COc1ccc(C(NC(C)=O)c2ccc3cccnc3c2O)c(OC)c1` (stereo not given), the inhibition is 0% (inactive).

In the case of `c1ccc(OCCCn2nnc(-c3ccncc3)n2)cc1`, the inhibition is 3% (inactive). In the case of `Nn1c(SCC(=O)Nc2ccc3c(c2)OCCO3)nnc1C(F)(F)F`, the inhibition is 4% (inactive). Take `CCOC(=O)c1c(COC(=O)c2ccco2)nc2ccccc2[n+]1[O-]`: the inhibition was 0% (inactive).

Take `COc1ccc(Cc2nnc3n2N=C(c2cc4ccccc4o2)CS3)cc1OC`: the inhibition was 0% (inactive). Turning to `C=CCn1c(-c2ccccc2)c[nH]c1=S`, the inhibition was 0% (inactive).

Broadly, the inhibition is the drop in the measured response relative to a control, in per cent.
